Results: PubChem BioAssay AID1347170 (National Center for Advancing Translational Sciences (NCATS), 2019)
Records with an inconclusive call do not appear. Values without a mark were called inactive. Calls come from the whole dose curve; as a rule, active = well fitted cell-killing curve with a large enough effect; inconclusive = small, poorly fitted or top-dose-only effect, or another doubt; inactive = flat fitted curve, though single readings scatter.

Test: Vero cells viability counterscreen for qRT-PCR qHTS assay of selected Zika virus inhibitors
Details: CellTiter-Glo ATP luminescence, 24 h; series mostly up to 41.8 µM; activity change, negative = cytotoxicity: at the top concentration
Description: Assay Submitters (PI): Avindra Nath, Ph.D., National Institute of Neurological Disorders and Stroke (NINDS), Bethesda, MD Radhakrishnan Padmanabhan, Ph.D., Georgetown University (GU), Washington D.C. Zika Virus causes congenital defects, including microcephaly and is associated with Guillain-Barre syndrome, eningoencephalitis and myelitis in infected adult. […] Using a target-based approach, we hope to establish a screening paradigm to uncover novel, cell-active NS2B-NS3 protease (Zika Virus) specific inhibitors from NCATS' collection of small molecules using qHTS. […] Four assay panel was created to identify potential Zika Virus inhibitors. Namely, (1) GU unlinked NS2B-NS3 AMC tagged protease qHTS, (2) GU unlinked NS2B-NS3 Rhodamine tagged protease qHTS, (3) NINDS linked NS2B-NS3 AMC tagged protease qHTS, (4) NINDS linked NS2B-NS3 Rhodamine tagged protease qHTS. Inhibitors of the Zika virus primary screens are confirmed using qRT-PCR secondary assays, mCherry orthogonal assay, and Vero cells viability counterscreen. Cytotoxic compounds identified in the Vero cell viability counterscreen were excluded from the list of potential Zika virus inhibitors. Early Translation Branch (ETB) National Center for Advancing Translational Sciences (NCATS), Rockville, MD National Institute of Health (NIH), Bethesda, Maryland
Vero Cell Viability Assay: Vero cell cytotoxicity was determined using a luminescent readout with CellTiter Glo reagent (Promega, Madison, WI), which is based on measuring the ATP content within cells. Briefly, 4 uL of Vero cells at 2.5 x 10^5 cells/mL in DMEM containing 4% FBS were dispensed into 1536-well solid bottom tissue treated white plate using a Multidrop Combi dispenser (Thermo Scientific). Plates were incubated at 37 degrees C, 95% humidity, and 5% CO2 overnight to allow for cell attachment. Compounds were dissolved in DMSO at different concentrations and transferred via pintool (Wako Automation), for a final concentration of 57 uM - 0.029 uM. Plates were again incubated for 24 hours, followed by a 2 uL addition of CellTiter Glo. Finally, plates were incubated for 30 minutes at 37 degrees C and 5% CO2 before being read on a ViewLux (Perkin Elmer) for luminescence.

Structure (SMILES)	activity change, negative = cytotoxicity
CN(C)[C@@H]1C(=O)C(C(N)=O)=C(O)[C@@]2(O)C(=O)C3=C(O)c4c(O)ccc(Cl)c4[C@@](C)(O)[C@H]3C[C@@H]12	-4.34%
CN(C)[C@@H]1C(=O)C(C(N)=O)=C(O)[C@@]2(O)C(=O)C3=C(O)c4c(O)cccc4[C@@](C)(O)[C@H]3C[C@@H]12	-3.72%
O=C1OC(c2ccc(O)c(S(=O)(=O)O)c2)(c2ccc(O)c(S(=O)(=O)O)c2)c2c(Br)c(Br)c(Br)c(Br)c21	-4.94% [at 31.5 µM]
Cc1cc(SCc2sc(-c3ccc(C(F)(F)F)c(F)c3)nc2C)ccc1OCC(=O)O	-17.4% [at 83.7 µM]
Oc1c(Cl)c(Cl)c(Cl)c(Cl)c1Cl	-6.7%
CC(=O)c1c(O)c(C)c(O)c(Cc2c(O)c3c(c(C(=O)/C=C/c4ccccc4)c2O)OC(C)(C)C=C3)c1O	7.22%
O=C(Nc1ccc(Br)cc1)c1cc(Br)cc(Br)c1O	-2.96% [at 31.5 µM]
CCCCCOc1cc2c(cc1-c1cc(/C=C/C(=O)O)ccc1O)C(C)(C)CCC2(C)C	-8.19%
C[C@]12CC[C@@H]3c4ccc(OC(=O)N(CCCl)CCCl)cc4CC[C@H]3[C@@H]1CC[C@@H]2O	1.61%
